Assay outcomes (PubChem BioAssay)
PfHsp40 yeast: rescue of yeast from PfHsp40 toxicity, primary screen, S. cerevisiae, ATP luminescence; growth rescue, % at 12.5 µM; S. cerevisiae expressing PfHsp40, growth rescue; 0.68% of 340,000 active; in the data active = growth rescue above about 28%, passing the limit was not always enough; inconclusive = no clear call, values can overlap the other calls;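 also: yeast W303a lacking pdr1 and pdr3 grown in galactose medium; growth measured after three days at 30 °C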
BoNT-A LC inh2: BoNT/A light chain protease inhibitors, primary screen, biochemical, flow cytometry, MLPCN library; Botulinum neurotoxin type A light chain protease (Clostridium botulinum A str. ATCC 3502); inhibition, % at 10 µM; 0.17% of 360,000 active; multiplex microsphere protease substrate cleavage
Anthrax LF prot: Bacillus anthracis LF protease inhibitors, primary screen, biochemical, multiplex microsphere, MLPCN library | Lethal factor (Bacillus anthracis), P15917 | multiplex microsphere protease cleavage assay | inhibition, % at 10 µM | 0.12% of 360,000 active
Target sequence (P15917 whole entry, looked up): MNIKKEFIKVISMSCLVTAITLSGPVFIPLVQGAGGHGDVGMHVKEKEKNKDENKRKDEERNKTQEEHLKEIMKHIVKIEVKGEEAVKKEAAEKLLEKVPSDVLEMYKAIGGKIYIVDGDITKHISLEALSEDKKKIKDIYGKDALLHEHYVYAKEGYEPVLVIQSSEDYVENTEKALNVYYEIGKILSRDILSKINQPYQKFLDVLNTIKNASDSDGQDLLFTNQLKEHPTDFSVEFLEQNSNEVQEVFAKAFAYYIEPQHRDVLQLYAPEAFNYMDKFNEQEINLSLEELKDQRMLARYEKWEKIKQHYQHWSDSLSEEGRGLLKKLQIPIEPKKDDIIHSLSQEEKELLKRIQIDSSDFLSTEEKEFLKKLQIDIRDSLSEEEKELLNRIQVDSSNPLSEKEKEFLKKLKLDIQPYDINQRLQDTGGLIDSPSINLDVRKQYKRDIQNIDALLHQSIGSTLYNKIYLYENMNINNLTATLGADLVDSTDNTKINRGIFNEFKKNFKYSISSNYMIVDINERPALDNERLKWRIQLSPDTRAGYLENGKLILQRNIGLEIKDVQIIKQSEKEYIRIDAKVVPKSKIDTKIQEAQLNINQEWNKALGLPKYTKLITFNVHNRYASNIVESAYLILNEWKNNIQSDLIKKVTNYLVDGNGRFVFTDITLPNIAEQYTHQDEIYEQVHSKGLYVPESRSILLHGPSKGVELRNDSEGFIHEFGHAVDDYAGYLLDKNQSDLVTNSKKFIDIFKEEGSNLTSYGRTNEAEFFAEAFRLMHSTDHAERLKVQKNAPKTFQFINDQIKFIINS
Bead autofluor: compound fluorescence in toxin protease inhibitor counterscreen. fluorescence intensity (test concentration not listed). AID 624483. 3.1% of 360,000 active. compound autofluorescence counterscreen, microsphere flow cytometry; active compounds read high; in the data active = fluorescence intensity above about 16000; inconclusive = no clear call, values can overlap the other calls
MazF activator: activators of E. coli MazEF toxin-antitoxin RNase, primary screen, biochemical, fluorescence, uHTS; Endoribonuclease toxin MazF (Escherichia coli (strain K12)), P0AE70; FAM/BHQ RNA-DNA oligo cleavage fluorescence, 5 h; activation, % at 20 µM; 0.32% of 350,000 active; AID 504720, 2011; in the data active = activation above about 50%
BoNT-F LC inh: BoNT/F light chain protease inhibitors, primary screen, biochemical, flow cytometry, MLPCN library. inhibition, % at 10 µM. Multiplex microsphere protease cleavage assay. AID 588497, 2011. 0.22% of 360,000 active; in the data active = inhibition above about 35%, passing the limit was not always enough; inconclusive = no clear call, values can overlap the other calls
Numbers stand for hits; - = inactive; ? = inconclusive; . = no result given. Only some compounds are listed: those with a hit (about 4.3% of all), similar ones and a draw of the others. Rule as the data show it, unless noted: active = inhibition above about 30%; inconclusive = no clear call, values can overlap the other calls; inactive = below that.

SMILES | PfHsp40 yeast | BoNT-A LC inh2 | Anthrax LF prot | Bead autofluor | MazF activator | BoNT-F LC inh
O=c1[nH]c(=O)n(-c2ccc(F)cc2)c2c1C(C(F)(F)F)(C(F)(F)F)N=C(c1ccc(F)cc1)N2 | - | - | - | - | - | -
COc1ccc(OC)c(S(=O)(=O)Nc2cccc(F)c2)c1 | - | - | - | 16709 | - | -
CC(C)c1nc2scc(-c3ccc(Cl)cc3)c2c(=O)n1N | - | - | - | - | - | -
CCOC(=O)c1c(C)[nH]c(C(=O)OCC(=O)c2ccccc2)c1C | - | - | - | - | - | -
Clc1cc(/C=N\NC2=NCCN2)cc(Cl)n1 | . | - | - | - | - | -
CCN(CC)S(=O)(=O)c1ccc(C(=O)/C=C/c2ccc(-c3ccc([N+](=O)[O-])cc3)o2)cc1 | - | 79 | 48 | - | 298 | -
CCOC(=O)c1c(-c2ccccc2)csc1NC(=O)c1cc(S(=O)(=O)N2CCOCC2)ccc1C | - | - | - | - | - | -
COc1ccc(N(CCOc2ccccc2)S(=O)(=O)c2ccccc2)cc1 | - | - | ? | - | - | -
Cc1nc(Sc2ccccc2)c(C#N)c(C)c1[N+](=O)[O-] | 27 | - | 30 | - | - | ?
Cc1cccc(C)c1NC(=O)Cn1nc(-c2ccccc2)nc1-c1ccccc1 | - | ? | ? | ? | - | ?
CC1=C(C)CC(C(=O)NCCc2ccccc2)C(C(=O)O)C1 (stereo not drawn) | - | - | - | 23755 | - | -
CCCCOc1ccc(-c2nc(=S)[nH][nH]2)cc1 | - | ? | - | 16673 | - | -
CCCCNS(=O)(=O)c1ccc(NS(=O)(=O)c2c(C)cc(C)cc2C)cc1 | - | ? | - | 16873 | - | -
CC(C)(C)NC(=O)CSc1nc2ccc(NC(=O)CSc3nnnn3Cc3ccccc3)cc2s1 | - | - | - | - | - | ?
Cc1cccc(C)c1NC(=S)N/N=C/c1ccc(OCCC(C)C)cc1 | - | - | - | 20711 | - | -
COc1ccc(/C=C2\SC(=S)N(CCCC(=O)NNC(=O)c3ccccc3O)C2=O)cc1 | - | - | - | - | - | -
CCN1CCN(C(c2ccc(C(F)(F)F)cc2)c2ccc3cccnc3c2O)CC1 (stereo not drawn) | 60 | - | - | - | - | -
O=C(Nc1ccn(Cc2ccccc2F)n1)c1ccc(COc2ccc(Br)cc2)cc1 | - | ? | - | 24596 | - | -
O=c1[nH]c(SCc2ccc(Cl)cc2)nc2c1CCC2 | - | - | - | - | - | ?
CCCCCCCCN1C(=O)[C@H](CC(=O)NCCc2ccccc2OC)C[C@@]2(C(=O)OCC)CCCC=C12 | . | - | - | - | . | -
CCCCOC(=S)NC(=O)c1sc2ccccc2c1Cl | - | - | - | 23574 | - | -
COCCn1c(N)c(N(Cc2ccccc2)C(=O)c2ccc(N3CCCC3=O)cc2)c(=O)[nH]c1=O | - | - | - | - | - | -
O=C(c1ccco1)N1CCCN(C(=O)c2ccco2)CC1 | - | - | - | 23373 | - | -
Cc1ccc2cc(C(c3nnnn3Cc3ccccc3)N3CCN(c4ccccc4)CC3)c(=O)[nH]c2c1 (stereo not drawn) | - | - | - | 23279 | - | -
COc1ccc(NS(=O)(=O)c2ccc(SC)cc2)c(OC)c1 | - | - | - | 21230 | - | -
SMILES | PfHsp40 yeast | BoNT-A LC inh2 | Anthrax LF prot | Bead autofluor | MazF activator | BoNT-F LC inh
C=CCn1c(Cc2ccc(OCC)cc2)nnc1SCC(N)=O | - | - | - | - | - | -
O=C(Cc1ccc(NC(=O)C2CCCN(C(=O)C3CCC3)C2)cc1)Nc1cccc(C(=O)N2CCCCC2)c1 (stereo not drawn) | - | - | - | - | - | -
COC(=O)c1cn(C)c2ccc(S(=O)(=O)N3CCOCC3)cc2c1=O | - | - | - | - | - | -
Cc1cc(C)cc(NC(=O)c2cc3c(=O)n4ccccc4nc3s2)c1 | - | - | - | - | 69.5 | -
O=C(NC1=NCCS1)c1cc2ccccc2o1 | - | - | - | 20997 | - | -
CC[C@@H](O)C[C@H]1CCC[C@@]2(C[C@@H]3OC(=O)/C=C/[C@@](C)(O)[C@@H](O)[C@H](C)[C@@H](O)[C@H](OC4CCC(N(C)C)C(C)O4)[C@@H](O)[C@](C)(O)CCCCC/C=C/[C@@H]4CC(C)(C)O[C@@]4(O)C[C@H](O2)[C@H]3C)O1 (stereo partly drawn) | 56 | - | - | - | - | -
O=C(NCc1ccc2c(c1)OCO2)c1cccc(S(=O)(=O)N2CCCCC2)c1 | - | ? | - | 17025 | - | -
COc1ccccc1NC(=O)NC1CC(=O)N(c2ccc3c(c2)OCCO3)C1 (stereo not drawn) | - | - | - | - | - | -
CCOC(=O)c1ccc(N2C(=O)CC(N(C)CCc3ccc(OC)c(OC)c3)C2=O)cc1 (stereo not drawn) | 558 | - | - | - | - | -
O=C(COc1ncnc2ccc(Br)cc12)NC1CCCC1 | - | - | - | - | - | -
COc1ccccc1C(=O)NC(=O)COC(=O)c1ncc(Cl)c(Cl)c1Cl | - | - | - | - | - | -
COc1ccc(-c2cn3cccnc3n2)cc1NC(=O)c1ccc(Br)o1 | - | - | - | 20830 | - | -
Cc1cc(C)c(C#N)c(Sc2nc(C)c([N+](=O)[O-])c(C)c2C#N)n1 | . | - | - | - | . | -
Cc1ccc(NC(=O)COc2ccc(/C=N/NC(=O)CSCc3ccccc3)cc2)cc1 | - | - | - | 22872 | - | -
CN(c1ccc(C(=O)Nc2ccc(CC#N)cc2)cc1)S(C)(=O)=O | - | - | - | - | - | -
Cc1onc(-c2c(Cl)cccc2Cl)c1C(=O)NCc1ccccn1 | - | - | - | - | - | -
O=C(Nc1cccc(Cl)c1)Nc1ccccc1C(=O)O | - | - | - | - | - | -
CCN1C(=O)[C@@H]2[C@@H](c3ccc(SC4CCCCC4)c(OC)c3)N3CCCC[C@@]3(C(=O)OC)[C@@H]2C1=O | - | - | - | - | - | -
CCOc1ccc(OCCC(=O)N(CC)CC(=O)NCc2ccc(Cl)cc2)cc1 | - | - | - | - | - | -
CC(=O)NC(=S)NNC(=O)C(c1ccccc1)c1ccccc1 | 62 | - | - | - | - | -
COc1ccc(-n2c3c(c(=O)[nH]c2=O)C(C(F)(F)F)(C(F)(F)F)N=C(CC(C)C)N3)cc1 | - | - | - | 19298 | - | -
CC(=O)Nc1ccc(NC(=O)CSc2nnc(CC(C)O)n2-c2ccccc2)cc1 (stereo not drawn) | - | - | - | - | - | ?
O=c1[nH]c(=O)n(-c2cccc(F)c2)c(O)c1/C=C1\C=Nc2ccccc21 | - | - | - | - | - | -
C=CCn1c(O)c(N=NC(=S)Nc2ccccc2F)c2ccccc21 | - | - | - | - | - | -
O=c1[nH]c2ccc(S(=O)(=O)N3CCN(Cc4ccccc4)CC3)cc2[nH]c1=O | - | - | - | 21331 | - | -
COc1cc2oc(=O)ccc2cc1[C@H](O)[C@@H](O)C(C)(C)O | - | - | - | - | - | -
